# Measurements from ChEMBL document CHEMBL3433997, “St. Jude Leishmania screening dataset” (2016).
# How the values were obtained:
# Format in all cases: functional
# [1] = molecular target: Solute carrier family 2, facilitated glucose transporter member 1 (Homo sapiens) (UniProt P11166); assay: ST_JUDE_LEISH: Cytotoxicity at 2uM final concentration against transgenic Leishmania Mexicana promastigotes LmGLUT1 that are glucose transport deficient and complemented with the human glucose transporter GLUT1. Activity is measured by DNA content using SYBR green in vitro
# [2] = molecular target: Hexose transporter 1 (Plasmodium falciparum) (UniProt O97467); assay: ST_JUDE_LEISH: Cytotoxicity at 2uM final concentration against transgenic Leishmania Mexicana promastigotes LmPfHT that are glucose transport deficient and complemented with the Plasmodium falciparum hexose transporter. Activity is measured by DNA content using SYBR green in vitro
# [3] = molecular target: Glucose transporter (Leishmania mexicana) (UniProt O61059); assay: ST_JUDE_LEISH: Cytotoxicity at 2uM final concentration against transgenic Leishmania Mexicana promastigotes LmGT2 that are glucose transport deficient and complemented with the L. Mexicana glucose transporter 2. Activity is measured by DNA content using SYBR green in vitro
# Chain of Solute carrier family 2, facilitated glucose transporter member 1 (Homo sapiens) (P11166 whole entry): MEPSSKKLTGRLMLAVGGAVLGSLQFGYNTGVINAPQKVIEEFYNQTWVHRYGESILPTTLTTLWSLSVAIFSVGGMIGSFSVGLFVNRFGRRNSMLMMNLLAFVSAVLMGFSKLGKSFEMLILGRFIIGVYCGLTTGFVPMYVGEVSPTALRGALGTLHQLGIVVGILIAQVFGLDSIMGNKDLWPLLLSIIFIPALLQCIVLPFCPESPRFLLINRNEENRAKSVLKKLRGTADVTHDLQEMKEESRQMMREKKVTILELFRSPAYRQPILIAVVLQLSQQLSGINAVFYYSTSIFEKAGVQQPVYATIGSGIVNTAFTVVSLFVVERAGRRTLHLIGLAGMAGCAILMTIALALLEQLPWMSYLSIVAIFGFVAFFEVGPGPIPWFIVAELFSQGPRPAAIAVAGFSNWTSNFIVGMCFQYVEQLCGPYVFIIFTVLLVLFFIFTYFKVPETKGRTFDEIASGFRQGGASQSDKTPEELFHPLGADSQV
SMILES,inhibition [1] [%],inhibition [2] [%],inhibition [3] [%]
COc1ccccc1NC(=O)Nc1cccc(-c2cccc(-c3nc4cccc(C)c4[nH]3)c2)c1,-1.43,0.52,-1.31
COc1cccc(Nc2nc(NCCO)c3ccccc3n2)c1,14.8,15,5.17
COc1cc2c(Nc3ccc(NC(=O)c4ccccc4)cc3)ncnc2cc1OCCCN1CCOCC1,3.25,3.13,4.08
O=c1cc(-c2ccc3ccccc3c2)[nH]c2ccccc12,2.83,2.68,2.23
COc1ccc2c(NN=Cc3ccccn3)ccnc2c1,13.7,11.8,11.3
